# Measured values: PubChem BioAssay
# Results filed as inconclusive are left out. Calls of active or inactive are those of the source.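 How the source made its calls, unless noted: active means growth inhibition above 25% in both replicates, a cutoff set 3 SD above the mean; inconclusive means above 25% in only one replicate; inactive means the rest.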
# Tests used:
# [1] = reducers of endogenous Her2 protein level, primary screen, SKBR3 breast tumor cells, AlphaScreen, ATP viability (AID 461;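 active means Her2 level under about 52% in both replicate screens, with viability over 70% of control, limit read from the data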;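 on Her2 level: lower value means less Her2 protein in the cells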;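 on viability: percent of carrier control wells set as 100% viability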); conditions: 18-24 h, measured here: SKBR3 viability, ATP luminescence, at 10 µM
# [2] = molecular target: Receptor tyrosine-protein kinase erbB-2 (Homo sapiens) (UniProt P04626); experiment: as above; conditions: 18-24 h, at 10 µM, stronger effect = lower value
# [3] = SK-BR-3 cell growth inhibitors, pilot screen, 24 h, human (AID 572;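 active means viability at or below 10% of carrier control in both of two separate runs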;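 further: compound exposure lasted between 18 and 24 h rather than exactly 24 h; 100% = carrier-treated control wells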); conditions: SK-BR-3 viability, CellTiter-Glo luminescence, at 10 µM, stronger effect = lower value
# [4] = HUVEC growth inhibition – cell-based, human, primary screen (AID 575;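 active means viability at or below 30% in both replicate assays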;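 further: 100% = median of untreated cell wells with 0.1% DMSO on each plate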); conditions: HUVEC proliferation, CellTiter-Glo luminescence, 72 h; at 10 µM; stronger effect = lower value
# [5] = growth inhibitors of H69AR lung tumor, primary screen, human, duplicate replicates (AID 580;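 active means viability at or under a set limit in both replicates, limit being median viability minus 3 SD, cut at about 48% in these data, passing the limit was not always enough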;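 further: 100% = mean luminescence of untreated wells and 0% = no signal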); conditions: H69AR lung tumor cells viability, ATP luminescence, 72 h; at 10 µM; stronger effect = lower value
# [6] = reversal of MRP1-mediated doxorubicin resistance, pilot screen, H69AR cells, doxorubicin co-treatment (AID 601;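 active means viability loss from added drug above about 55%, and viability with drug at most 40%, in both replicates, limit read from the data, passing the limit was not always enough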); conditions: CellTiter-Glo, 72 h, at 10 µM; for differential viability (reversal): stronger effect = higher value
# [7] = 384-well plate pilot, post-Golgi transport modulator project, inhibition of yeast transport mutant growth (AID 636; in the data active means inhibition above about 31%); conditions: absorbance 615 nm, about 18 h, stronger effect = higher value
# [8] = growth suppression of yeast trafficking mutant, preliminary HTS, modulators of trafficking downstream of Golgi apparatus project, 1536-format plate, OD 615 nm (AID 637; in the data active means inhibition above about 30%); conditions: yeast transport mutant growth, absorbance 615 nm, 18 h; stronger effect = higher value
# [9] = OD615 S. cerevisiae growth inhibition, permissive medium, pilot counter-assay, permissive growth control for S. cerevisiae lifespan shortening project (AID 705); conditions: OD615, 24 h, at 10 µM, stronger effect = higher value
# [10] = Restrictive medium S. cerevisiae growth inhibition, OD615, pilot screen of yeast lifespan reduction project, restrictive growth control (AID 706;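 active means growth inhibition above a set limit, 3 SD over mean compound inhibition, in both replicates, cut at about 43% in these data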;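 further: modified DeaD lifespan yeast strain shifted to restrictive glucose medium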); conditions: OD615, 48 h, at 10 µM, stronger effect = higher value
# [11] = viability gain of MRP-1-high H69AR cells under doxorubicin, pilot screen, MRP-1 activator project, CellTiter-Glo, duplicate (AID 807;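 active means viability increase at or above a cutoff of the median across tested compounds plus 3 SD, cut at about 8.5% in these data, passing the limit was not always enough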;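 further: compound pretreatment 18-22 h then 72 h combined with doxorubicin; 0% = doxorubicin alone and 100% = vehicle without doxorubicin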); conditions: H69AR viability with doxorubicin, CellTiter-Glo luminescence; at 10 µM; stronger effect = higher value
# [12] = growth suppression of beta-catenin knockout HCT116, pilot screen, human colon tumor cells (AID 823;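 active means cell viability at or below a set limit in both duplicate runs, the limit being the all-compound median minus 4 SD, cut at about 23% in these data, passing the limit was not always enough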;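 further: 0% = wells killed by 20 µM Hyamine and 100% = untreated DMSO cell wells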); conditions: CellTiter-Glo, 60 h, at 10 µM, stronger effect = lower value
# [13] = growth suppression of PTEN-deleted HCT116, pilot screen, cell-based, HCT116 clonal line, CellTiter-Glo (AID 824;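 active means viability at or below 27.92% in each of two runs, the all-compound median minus 4 SD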;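 further: 0% = 20 µM Hyamine control and 100% = vehicle cell control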); conditions: 60 h, at 10 µM, stronger effect = lower value
# [14] = inhibitors of the yeast RAM network, pilot screen, dse1pr::URA3 reporter, 5-FOA selection (AID 869;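 active means inhibition over a set limit, the all-compound mean plus 3 SD, in both replicate runs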;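 further: 0% = DMSO wells with no growth and 100% = 10 µM 1-NA-PP1 with full growth; RAM network block rescues cells from 5-FOA so hits raise OD615 growth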); conditions: S. cerevisiae dse1pr::URA3 5-FOA growth, OD615, 2 d; at 10 µM; stronger effect = higher value; strain carries analog-sensitive mutant Cbk1 kinase
# [15] = RAM signaling pathway blockade in yeast – S. cerevisiae, Pdr1DBD-CYC8 efflux-inhibited sensitized strain, primary screen (AID 1298;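 active means RAM network inhibition above 8.4% in each of two replicates, 3 SD over the compound average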;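 further: 0% = DMSO untreated cells without growth and 100% = 10 µM 1-NA-PP1 full growth; higher means more yeast growth rescued from 5-FOA killing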); conditions: S. cerevisiae cbk1-as DSE1-URA3 strain, 5-FOA growth OD615, 2 d; at 50 µM; stronger effect = higher value
# [16] = H69AR cells + 2 uM doxorubicin, measured here: viability with 2 uM doxorubicin, stronger effect = lower value
# [17] = H69AR cells, compound alone cytotoxicity
# Receptor tyrosine-protein kinase erbB-2 (Homo sapiens), sequence (P04626 whole entry, looked up): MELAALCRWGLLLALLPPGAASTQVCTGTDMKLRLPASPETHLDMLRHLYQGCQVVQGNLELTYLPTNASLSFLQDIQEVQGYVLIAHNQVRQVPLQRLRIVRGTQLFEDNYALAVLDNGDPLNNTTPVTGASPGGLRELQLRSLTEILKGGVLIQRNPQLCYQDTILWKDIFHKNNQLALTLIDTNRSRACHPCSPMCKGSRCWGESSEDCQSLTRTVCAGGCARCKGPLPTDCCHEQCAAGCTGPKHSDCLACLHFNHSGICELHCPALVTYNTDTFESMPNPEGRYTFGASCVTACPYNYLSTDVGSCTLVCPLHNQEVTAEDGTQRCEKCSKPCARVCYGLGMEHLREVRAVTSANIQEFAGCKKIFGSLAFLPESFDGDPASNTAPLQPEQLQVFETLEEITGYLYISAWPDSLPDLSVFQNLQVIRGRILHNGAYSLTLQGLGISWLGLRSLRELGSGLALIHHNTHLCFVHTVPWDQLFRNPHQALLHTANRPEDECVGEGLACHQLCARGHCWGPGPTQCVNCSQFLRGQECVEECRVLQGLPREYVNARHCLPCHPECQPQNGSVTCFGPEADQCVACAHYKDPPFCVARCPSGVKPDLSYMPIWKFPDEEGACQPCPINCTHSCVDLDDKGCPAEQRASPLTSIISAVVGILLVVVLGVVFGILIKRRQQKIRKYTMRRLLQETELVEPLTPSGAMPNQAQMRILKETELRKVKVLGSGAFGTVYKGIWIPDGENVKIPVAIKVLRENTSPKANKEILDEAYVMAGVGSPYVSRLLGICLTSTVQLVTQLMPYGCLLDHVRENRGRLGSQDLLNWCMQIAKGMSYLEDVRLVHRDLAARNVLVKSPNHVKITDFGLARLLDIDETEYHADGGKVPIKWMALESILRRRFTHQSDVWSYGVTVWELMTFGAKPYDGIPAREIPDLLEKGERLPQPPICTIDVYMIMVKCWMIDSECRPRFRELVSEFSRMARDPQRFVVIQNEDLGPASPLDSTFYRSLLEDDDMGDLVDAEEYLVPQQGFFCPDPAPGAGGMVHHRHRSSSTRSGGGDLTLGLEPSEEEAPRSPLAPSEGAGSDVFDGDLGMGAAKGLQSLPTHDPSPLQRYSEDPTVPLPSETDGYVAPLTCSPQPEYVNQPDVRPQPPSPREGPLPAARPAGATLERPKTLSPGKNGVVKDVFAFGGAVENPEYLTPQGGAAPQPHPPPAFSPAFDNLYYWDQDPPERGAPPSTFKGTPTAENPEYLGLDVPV
SMILES,viability [1],Her2 level [2],viability [3],viability [4],viability [5],differential viability (reversal) ([6]; H69AR cells + 2 uM doxorubicin),"viability [6, 16]","viability [6, 17]",inhibition [7],inhibition [8],growth inhibition [9],growth inhibition [10],viability increase [11],viability [12],viability [13],inhibition [14],RAM network inhibition [15]
CCOC(=O)c1oc2c(CN3CCN(C)CC3)c(O)ccc2c(=O)c1-c1ccccc1OC,94%,110% (inactive),94% (inactive),99.5% (inactive),93.1% (inactive),-0.225% (inactive),93.3%,93.1%,0% (inactive),0.5% (inactive),-13% (inactive),-15.5% (inactive),-1.3% (inactive),103% (inactive),94% (inactive),3.98% (inactive),1.2% (inactive)
COc1cccc(/C=N/n2cnnc2)c1OCc1ccccc1,98%,104% (inactive),98% (inactive),93.2% (inactive),97.8% (inactive),7.02% (inactive),90.8%,97.8%,0% (inactive),-0.16% (inactive),-14.7% (inactive),-17% (inactive),-0.6% (inactive),107% (inactive),98.9% (inactive),0.69% (inactive),-1.19% (inactive)
Cc1ccc(N(C)C(=O)N2CCN(c3ccccn3)CC2)cc1,94.5%,112% (inactive),94.5% (inactive),109% (inactive),98.2% (inactive),7.52% (inactive),90.7%,98.2%,2.27% (inactive),-0.5% (inactive),0.955% (inactive),5.44% (inactive),-1.03% (inactive),97.6% (inactive),97.1% (inactive),1.14% (inactive),-0.55% (inactive)
COCCN(CCOC)Cc1c(C)[nH]c2ccccc2c1=O,96.5%,98% (inactive),96.5% (inactive),105% (inactive),89.4% (inactive),-4.47% (inactive),93.8%,89.4%,1.28% (inactive),-7.5% (inactive),-0.675% (inactive),-3.83% (inactive),-2.47% (inactive),92.1% (inactive),91.3% (inactive),1.22% (inactive),3.31% (inactive)
COc1cccc(NC(=O)C2CCCN(S(=O)(=O)c3cccc4cccnc34)C2)c1 (stereo not given),106%,102% (inactive),106% (inactive),77.8% (inactive),82.7% (inactive),-6.64% (inactive),89.3%,82.7%,-5.73% (inactive),-5.5% (inactive),-12.6% (inactive),-6.68% (inactive),-1.5% (inactive),72.4% (inactive),70.6% (inactive),1.77% (inactive),3.85% (inactive)
O=C(NCCCN1CCOCC1)c1ccc(CS(=O)(=O)c2c(Cl)cccc2Cl)o1,90.5%,102% (inactive),90.5% (inactive),88.8% (inactive),92.3% (inactive),-2.01% (inactive),94.3%,92.3%,-0.67% (inactive),-0.5% (inactive),-11.8% (inactive),-17.8% (inactive),-1.26% (inactive),101% (inactive),92.3% (inactive),1.61% (inactive),5% (inactive)
CC1=C(C)CC2C(=O)N(c3cccc4ccccc34)C(=O)C2C1 (stereo not given),104%,114% (inactive),104% (inactive),80.1% (inactive),85.7% (inactive),2.52% (inactive),83.2%,85.7%,-6.53% (inactive),-11.3% (inactive),75.2% (active),67.6% (active),-0.78% (inactive),100% (inactive),96.5% (inactive),0.295% (inactive),2.23% (inactive)
CCOc1cccc(C(=O)N2CCCCC2c2cccnc2)c1 (stereo not given),98.5%,96.5% (inactive),98.5% (inactive),101% (inactive),110% (inactive),10.3% (inactive),99.6%,110%,-0.93% (inactive),-1.13% (inactive),-4.46% (inactive),-2.66% (inactive),-1.99% (inactive),101% (inactive),95.2% (inactive),0.635% (inactive),1.95% (inactive)
CC1=C(C(=O)OC(C)C)C(c2ccccn2)n2ncnc2N1 (stereo not given),108%,113% (inactive),108% (inactive),89.5% (inactive),98.1% (inactive),6.04% (inactive),92.1%,98.1%,-3.2% (inactive),0.83% (inactive),-5.88% (inactive),-3.54% (inactive),-0.55% (inactive),106% (inactive),99.5% (inactive),2.84% (inactive),7.35% (inactive)
CC(NC(=O)c1cc2c(=O)n(C)c3ccccc3c2n1C)c1ccc2c(c1)OCCO2 (stereo not given),94.5%,84% (inactive),94.5% (inactive),77% (inactive),42.7% (active),-20.9% (inactive),63.6%,42.7%,-2.18% (inactive),1.33% (inactive),-5.51% (inactive),-1.51% (inactive),-4.19% (inactive),65.6% (inactive),58.2% (inactive),0.645% (inactive),3.77% (inactive)
COc1ccc(N2C(=O)CCC(C(=O)N3CCCCC3)C2c2ccc(OC)c(OC)c2)cc1 (stereo not given),100%,90.5% (inactive),100% (inactive),92.3% (inactive),95.4% (inactive),2.14% (inactive),93.2%,95.4%,-6.67% (inactive),-1.11% (inactive),-0.77% (inactive),-8.71% (inactive),0.42% (inactive),105% (inactive),98.2% (inactive),0.405% (inactive),2.24% (inactive)
CCCSCCCNC(=O)Cn1cc2c(n1)CCC(C)C2 (stereo not given),99.5%,106% (inactive),99.5% (inactive),101% (inactive),98.8% (inactive),7.85% (inactive),91%,98.8%,4.49% (inactive),-0.67% (inactive),3.59% (inactive),1.5% (inactive),-0.9% (inactive),102% (inactive),95.7% (inactive),0.775% (inactive),1.33% (inactive)
CC(=O)c1cc2c(cc1NC(=O)CN1CCN(C(=O)c3ccco3)CC1)OCO2,90%,120% (inactive),90% (inactive),92.5% (inactive),86.3% (inactive),-3.21% (inactive),89.5%,86.3%,-5.47% (inactive),-3.5% (inactive),0.565% (inactive),-17.1% (inactive),-3.21% (inactive),98.2% (inactive),97% (inactive),2.79% (inactive),0.37% (inactive)
CCOC(=O)CCc1c(C)nc2cc(-c3ccc(F)cc3)[nH]n2c1=O,97%,99% (inactive),97% (inactive),97.6% (inactive),101% (inactive),8.37% (inactive),92.2%,101%,-5.45% (inactive),-7.33% (inactive),-13.1% (inactive),-4.2% (inactive),-1.53% (inactive),95.8% (inactive),95.1% (inactive),1.8% (inactive),1.51% (inactive)
Cc1ccc(S(=O)(=O)NCCOC(=O)Nc2sc(=S)n(C)c2C)cc1,75.5%,96.5% (inactive),75.5% (inactive),90% (inactive),101% (inactive),7.26% (inactive),94.1%,101%,-2.84% (inactive),14.9% (inactive),6.39% (inactive),23.1% (inactive),-3.78% (inactive),115% (inactive),88.2% (inactive),1.25% (inactive),1.73% (inactive)
O=C(Nn1cnnc1)C1Cc2ccccc2CN1S(=O)(=O)c1ccc(F)cc1 (stereo not given),112%,97% (inactive),112% (inactive),90.4% (inactive),97.2% (inactive),-1.64% (inactive),98.8%,97.2%,-5.95% (inactive),4.75% (inactive),-1.04% (inactive),5.43% (inactive),0.15% (inactive),101% (inactive),102% (inactive),0.38% (inactive),4.84% (inactive)
COC(=O)CN1C(=O)CC(C)(C)S(=O)c2ccccc21 (stereo not given),114%,110% (inactive),114% (inactive),118% (inactive),99.3% (inactive),8.85% (inactive),90.4%,99.3%,-4.4% (inactive),16.3% (inactive),-14.5% (inactive),-3.88% (inactive),-0.45% (inactive),107% (inactive),99.7% (inactive),0.32% (inactive),2.09% (inactive)
CCN1CCN(C(c2cccs2)C(C)NC(=O)c2ccccc2)CC1 (stereo not given),92%,88% (inactive),92% (inactive),104% (inactive),87.3% (inactive),6.01% (inactive),81.3%,87.3%,-0.26% (inactive),4% (inactive),-5.51% (inactive),1.4% (inactive),-0.71% (inactive),101% (inactive),105% (inactive),-0.445% (inactive),5.79% (inactive)
COc1ccc(NC(=O)CN(c2cc(C)cc(C)c2)S(=O)(=O)c2c(C)noc2C)cc1OC,89%,73% (inactive),89% (inactive),110% (inactive),88.2% (inactive),14.6% (inactive),73.6%,88.2%,0.26% (inactive),-1.67% (inactive),-9.49% (inactive),-4.85% (inactive),-2.49% (inactive),89% (inactive),92.5% (inactive),3.25% (inactive),5.58% (inactive)
O=C(COc1ccc2ccccc2c1)N1CCCC1,101%,88.5% (inactive),101% (inactive),85.3% (inactive),90% (inactive),8.64% (inactive),81.4%,90%,0.38% (inactive),-6% (inactive),-2.41% (inactive),-2.41% (inactive),-0.13% (inactive),96.2% (inactive),101% (inactive),0.745% (inactive),6.48% (inactive)
